TcdB inh: TcdB glycohydrolase inhibitors, primary screen, biochemical, single point, plate reader | Toxin B (Clostridioides difficile), P18177 | TcdB glycohydrolase enzymatic assay | inhibition, % at 9.99 µM | hit rate 0.24% among 350,000 | AID 652162, 2013; in the data active means inhibition above about 10%
SSB-PriA inh: inhibitors of Klebsiella pneumoniae PriA binding to SSB C-terminal tail, primary screen, biochemical, AlphaScreen | AlphaScreen SSBct-PriA binding, biotinylated peptide | inhibition, % at 33 µM | hit rate 0.6% among 430,000; in the data active means inhibition mostly above about 37%, no sharp cut-off; inactive means mostly below about 20%;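 further: plate controls were negative control peptide for no effect and reference peptide for full effect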
FadD28 FP inh: inhibitors of FadD28 bisubstrate probe binding, primary screen, biochemical, fluorescence polarization, single point; Mycobacterium tuberculosis FadD28 fatty-acid-AMP ligase; hit rate 0.22% among 360,000; AID 588549, 2011; inhibition, % at 12.5 µM; in the data active means inhibition above about 8.5%, passing the limit was not always enough
BioA inh: M. tuberculosis BioA enzyme inhibitors, primary screen, biochemical, plate reader, single point, HTS. hit rate 0.096% among 360,000. purified M. tuberculosis BioA enzyme. 7,8-diaminopelargonic acid synthase BioA (Mycobacterium tuberculosis). inhibition, % at 9.99 µM; in the data active means inhibition above about 40%
PrP 5UTR inh: inhibition of PrP 5' UTR reporter expression | AID 488862, 2010 | inhibition, % (test concentration not listed) | cell-based PrP 5' UTR mRNA reporter, plate reader | hit rate 0.35% among 340,000; in the data active means inhibition above about 52%; further: 0 = median of the neutral control wells
Mtb hypoxia rep: PubChem AID 1159583 | M. tuberculosis hypoxia-regulated fluorescent reporter, fluorescence | fluorescence inhibition, % (test concentration not listed) | hit rate 0.1% among 300,000; in the data active means fluorescence inhibition mostly above about 23%, no sharp cut-off; inactive means mostly below about 17%
The depositor's hits bear a star; x = no result given; ! = not active in a repeat. Only some compounds are listed: those with a hit (about 1% of all), similar ones and a draw of the others.

SMILES | TcdB inh | SSB-PriA inh | FadD28 FP inh | BioA inh | PrP 5UTR inh | Mtb hypoxia rep
COc1ccc(CN(C)CC(=O)Nc2ccccc2C(F)(F)F)c(OC)c1 | x | -14 | -4 | -1 | -36 | 6
Cc1nc(SCC(=O)Nc2ccc(Cl)cc2[N+](=O)[O-])nc(C)c1C | x | 39* | -1 | x | -17 | 4
COC(=O)c1ccccc1NC1=C/C(=N\S(=O)(=O)c2ccc(C(=O)O)cc2)c2ccccc2C1=O | x | x | 24* | 2 | -8 | 6
CN(C)CCSc1nc2cc(S(=O)(=O)N3CCCCC3)ccc2o1 | 1 | -1 | 0 | 0 | -16 | 35*
N#Cc1nc(COc2ccc(Cl)cc2)oc1N1CCCCC1 | x | 95* | x | x | x | x
CCOC(=O)c1cc([N+](=O)[O-])sc1N | 29* | -4 | -2 | -1 | -20 | 13
O=[N+]([O-])c1cccc(/C=C2\CCC(C=NNc3ccc4ccccc4n3)=C2N2CCOCC2)c1 | x | 5 | x | x | x | -12
COCC(=O)Nc1ccc(Nc2ccc(C)nn2)cc1 | x | -16 | x | x | x | x
COc1ccc(NC(=O)c2cc(-c3ccccc3)nc3c2cnn3C(C)C)c(OC)c1 | 0 | 6 | 0 | 0 | -17 | 8
CC(=NNc1ccc([N+](=O)[O-])cc1)c1c[nH]c2ccccc12 | x | 40* | x | x | x | 9
OC(c1ccccn1)(c1ccccn1)c1ccccn1 | x | 79* | -3 | x | -38 | -1
O=C(Nc1nc(-c2ccccn2)cs1)c1ccc(Br)s1 | x | 56* | -4 | -11 | 29 | 25
COc1ccc(C(=O)COC(=O)CNC(=O)C2CCCCC2)c(OC)c1 | 0 | -14 | 0 | 0 | -23 | 1
Cc1sc2ncn(CC(=O)NCCCC(=O)NC[C@H]3COc4ccccc4O3)c(=O)c2c1C | x | -24 | x | x | x | x
Cc1c2ccncc2c(C)c2c1[nH]c1ccccc12 | x | -1 | -2 | -16 | 3 | 60*
O=C(C1=C[C@H](c2ccc(Br)cc2)C[C@H](OCCCCO)O1)N1CCN(Cc2ccccc2)CC1 | -1 | 42* | -2 | 4 | -21 | x
Cc1ccccc1C(=O)N1CCC[C@@H]1C(=O)N1CCC[C@H]1C(=O)NCc1ccccc1 | 0 | x | x | x | x | x
CCOc1ccc(OCCCC(=O)Nc2cc(S(=O)(=O)N3CCOCC3)ccc2N2CCOCC2)cc1 | 1 | 7 | -1 | 0 | -11 | -2
O=C(Nc1ccc(O)cc1)/C(=C\c1ccncc1)NC(=O)c1ccccc1 | 24* | 5 | -5 | 0 | -62 | 14
COc1ccc(OC)c(S(=O)(=O)NCCn2ccnc2-c2ncccn2)c1 | x | 91* | x | x | x | x
CCN(CC)CCN(C(=O)c1ccc(S(=O)(=O)N(C)Cc2ccccc2)cc1)c1nc2c(C)cccc2s1 | x | 24 | x | x | x | x
COc1ccc(C)cc1NCc1ccc([N+](=O)[O-])cc1 | -2 | 40* | -2 | 0 | -13 | 6
CCCN1CCCc2cc(CCNS(=O)(=O)c3ccc(NC(=O)C(C)C)cc3)ccc21 | x | 60* | x | x | x | x
Cc1ccc(C)n1-c1ccc(C(=O)Nc2nc(-c3ccccn3)cs2)cc1 | x | 81 | x | x | x | x
CC(=O)Nc1ccc(OC(=O)c2cc([N+](=O)[O-])ccc2Cl)cc1 | 2 | -1 | -3 | 0 | -15 | 1
SMILES | TcdB inh | SSB-PriA inh | FadD28 FP inh | BioA inh | PrP 5UTR inh | Mtb hypoxia rep
C=CCOc1c(Br)cc(CNc2ccc(NC(=O)C(C)C)c(OC)c2)cc1OC | x | 42* | -1 | -1 | -19 | 16
Cc1ccc(CNC(=O)c2ccc(NC(=O)C3=CSCCO3)cc2)cc1 | 1 | -9 | -3 | 0 | -20 | -10
O=[N+]([O-])c1ccc(Sc2nc3ccccc3o2)c([N+](=O)[O-])c1 | 2 | -12 | -2 | 0 | -43 | 12
COC(=O)c1sc(N)c(C(=O)OC)c1CSc1nnnn1C | x | -4 | -3 | 6 | -13 | x
COc1ccc(CCC(=O)N2CCN(S(=O)(=O)c3cccc(C(F)(F)F)c3)CC2)cc1OC | 0 | 8 | -2 | x | -20 | 7
COc1ccc(N=C2S/C(=C\c3ccc(N4CCOCC4)o3)C(=O)N2CCc2c[nH]c3ccccc23)cc1 | x | x | -3 | -1 | -8 | 8
COc1ccc(S(=O)(=O)N=C2C=C(Nc3ccc(O)cc3)C(=O)c3ccccc32)cc1 | x | 40* | x | x | x | x
CC12NC(=S)NC(c3ccccc3O1)C2C(=S)Nc1ccccc1 (stereo unspecified) | x | 5 | x | x | x | x
O=C(Nc1nc(-c2ccccn2)cs1)c1ccccc1Br | x | 91* | x | x | x | x
Cc1ccc(-c2ccc(OCCNC(=O)c3ccccc3C(F)(F)F)nn2)cc1 | x | 12 | x | x | x | x
O=C(CCNC(=O)c1ccccc1Cl)Nc1cc(S(=O)(=O)N2CCOCC2)ccc1N1CCOCC1 | 1 | -8 | -1 | -2 | 15 | 12
COc1cc2nc(N(CCN(C)C)C(=O)c3ccc4ccccc4c3)sc2cc1OC | x | 39*! | 1 | -1 | -1 | 5
COc1ccccc1N=Nc1ccc(N)c(C)c1 | 2 | 73* | x | 0 | -16 | 17
Cc1cc(Br)cc(C)c1NC(=O)CSc1cccc2cccnc12 | x | 59* | x | x | x | x
O=c1ccc2cc(O)c(O)cc2o1 | 13* | -6 | -4 | 0 | -27 | 11
CC(CCc1ccccc1)NC(=O)Nc1c[nH]c2ccccc12 (stereo unspecified) | x | 39* | x | x | x | x
CC(=O)Nc1ccc(Nc2nc(-c3ccccn3)cs2)cc1 | x | 90* | x | x | x | x
COc1cccc2c1C(=O)c1c(O)c3c(c(O)c1C2=O)C[C@@](O)(C(=O)CO)C[C@@H]3OC1CC(N)C(O)C(C)O1 (stereo partly specified) | -15 | 20 | 53* | x | 41 | x
O=C(CSc1ccc(-c2nc3ccccc3[nH]2)cn1)Nc1ccc(S(=O)(=O)NC2CC2)cc1 | 1 | 10 | 33* | -4 | -1 | 4
CC(=O)Nc1ccc(S(=O)(=O)NCc2ccc3[nH]c(C)cc3c2)cc1 | -2 | 38 | 1 | -1 | -6 | 1
O=C(NCc1ccncc1)c1cccc(S(=O)(=O)N2CCc3ccccc32)c1 | -1 | 0 | 1 | 3 | -16 | 28*
COc1ccccc1Nc1nnc(SCc2cc(=O)n3ccsc3n2)s1 | 15* | 2 | 1 | -1 | -24 | -1
CO/N=C/CC(=O)c1cnc(-c2ccccc2)s1 | 0 | x | 0 | 1 | -33 | x
CN(C)CCCN(C(=O)c1cc(-c2cccs2)nc2ccccc12)c1nc2c(F)cccc2s1 | 3 | 52*! | -3 | -1 | -10 | -5
COc1ccc(C(O)c2nc3ccccc3s2)cc1 (stereo unspecified) | x | -5 | x | x | x | x
O=C(O)c1cc(N/N=C/C(Cl)=C/c2ccccc2)ccc1Cl | 0 | x | 19* | 2 | -55 | x
Cc1csc(=O)n1CC(=O)Nc1nc(-c2ccccn2)cs1 | x | 107* | x | x | x | x
O=C(Nc1ccc2c(c1)OCO2)N1CCn2cccc2[C@H]1c1ccc(F)c(F)c1 | x | 33* | x | x | x | x
Cc1cc(C(=O)Nc2nnc(-c3cc(C)nn3C)o2)on1 | x | 49* | x | x | x | x
Cc1ccc(NC(=O)CN(C)CC(=O)Nc2ccc(N3CCOCC3)cc2)cc1F | -1 | 14 | 0 | x | -1 | 8
